High-throughput results deposited in PubChem by National Center for Advancing Translational Sciences (NCATS).
HCV inh = qHTS Assay for Inhibitors of Hepatitis C Virus (HCV) | 3.4% of 340,000 active | Potency, µM (series often up to 41.8 µM), usual class: inhibitors | Huh7.5.1 HCVcc-Cre infection, luciferase reporter, 44 h; active means well fitted inhibition curve with a large enough effect; inconclusive means small, poorly fitted or top-dose-only effect, or another doubt; inactive means no such curve, though single readings can be large or run the other way
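Whole-lifecycle infectious HCVcc-Cre system; cells 1,000/well, compound then virus (~0.5 moi) added 4 h after plating, 44 h culture. Luciferase read 15 sec following 15 min substrate incubation, room temp.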
Vaccinia Venus = qHTS for Stage-Specific Inhibitors of Vaccinia Orthopoxvirus: Venus Reporter Primary qHTS; Vaccinia virus Venus reporter expression, fluorescence; 0.46% of 330,000 active; Potency, µM (series often up to 36.5 µM), most hits filed as inhibitors; calls by dose curve; tested in A549 cells; further: nearly all actives have a fitted effect of over 30% in size
Marburg entry inh = qHTS for inhibitors of binding or entry into cells for Marburg Virus; Marburg virus pseudotyped entry inhibition, cell reporter; Potency, µM (highest dose often 37.8 µM), most hits filed as inhibitors; 1.8% of 300,000 active; AID 540276, 2011; calls by dose curve; tested in HEK293 cells
Lassa entry inh = qHTS for Inhibitors of binding or entry into cells for Lassa Virus. Lassa virus pseudotype entry inhibition, cell reporter. Potency, µM (top dose mostly 37.9 µM), actives largely listed as inhibitors. 1.2% of 300,000 active; calls by dose curve; tested in HEK293 cells; further: nearly all actives have a fitted effect of over 50% in size
VACV mCherry inh = qHTS for Stage-Specific Inhibitors of Vaccinia Orthopoxvirus: mCherry Reporter Primary qHTS; Vaccinia virus mCherry reporter infection, fluorescence; Potency, µM (highest dose often 36.5 µM), most hits filed as inhibitors; 0.63% of 310,000 active; AID 720579, 2013; calls by dose curve; tested in A549 cells; further: nearly all actives have a fitted effect of over 35% in size
Hits are given with their value; n = inactive; u = inconclusive; x = no result shown; [ ] = remark or other dose. The list is not random: actives were taken first. Their share in the collection is about 4.6%.

SMILES | HCV inh | Vaccinia Venus | Marburg entry inh | Lassa entry inh | VACV mCherry inh
COc1ccc(OC)c(NC(=O)CCOc2cccc(C)c2)c1 | 11µM | n | u | u | n
COc1ccccc1OCC(=O)Nc1cc(S(=O)(=O)N2CCOCC2)ccc1N1CCCCC1 | 12.6µM | n | u | u | u
O=C(O)COc1ccccc1C(Nc1ccccn1)c1cc(Cl)c2cccnc2c1O (stereo unspecified) | n | n | n | n | n
O=c1[nH]c(=O)n([C@H]2C[C@H](O)[C@@H](CO)O2)cc1I | n | u | x | x | n
C=CCc1ccc(OCCCNC2CCCC2)c(OC)c1 | u | n | u | n | n
CCNC(=O)CSc1nnc(-c2cccc(S(=O)(=O)N(CC)CC)c2)n1CCc1ccccc1 | n | x | n | n | x
Cc1c(CCOC(=O)c2ccc(Cl)cc2Cl)sc[n+]1CC(=O)c1ccccc1 | 13µM | u | n | n | n
CC[C@@]1(c2ccccc2)C(=O)N(C(=O)OC)N1C(=O)OC | n | n | x | x | n
Cc1ccc(NC(=O)CSc2nc3c(oc4ccccc43)c(=O)n2Cc2ccco2)cc1F | x | n | n | n | n
O=C1c2ccccc2C(Nc2ccc(-c3nc4ccccc4[nH]3)cc2)N1Cc1ccco1 (stereo unspecified) | 10µM | u | n | x | n
CC1=C(\C=C/C(C)=C/C=C\C(C)=C\C(=O)O)C(C)(C)CCC1 | x | n[3.33 µM] | n | x | n[3.33 µM]
Cc1ncc2c(c1CNC(=O)c1ccc3c(c1)OCO3)CCN(C(=O)c1cc3ccccc3o1)C2 | x | n | x | x | n
CCCC(C(=O)Nc1ccc(S(=O)(=O)N2CCOCC2)cc1)c1ccccc1 (stereo unspecified) | n | x | x | x | x
O=C1SCCN1N=Cc1ccc([N+](=O)[O-])o1 | 22µM | u | u | u | u
Cc1ccccc1Cn1cnc2c(cnn2C(C)(C)C)c1=O | u | n | n | u | x
CCOc1ccc(C(=O)c2cn(CC(=O)Nc3ccc(OC)cc3)c3cc4c(cc3c2=O)OCO4)cc1 | x | n | n | n | n
COc1ccc(/C=C/C(=O)c2ccc(NC(=O)c3cccs3)cc2)cc1OC | 10µM | x | u | u | x
COc1ccc2[nH]c3c(c2c1)CCN1C(=O)C(CC(=O)NC/C=C(\C)CCC=C(C)C)C[C@H](C(=O)N(C(C)C)C(C)C)[C@@]31C (stereo partly specified) | 6.31µM | u | n | x | n
O=C(C[n+]1cccc(Cl)c1)c1ccc(F)cc1 | x | n | x | x | n
O=C(Nc1cccn(Cc2c(Cl)cccc2Cl)c1=O)c1ccc(Cl)cc1Cl | 11µM | x | n | n | x
Cc1oc(-c2cccc3ccccc23)nc1CN1CCN(c2ncnc3ccccc23)CC1 | 10µM | n | u | u | n
CC(=O)Nc1ccc(S(=O)(=O)N(c2cccnc2)S(=O)(=O)c2ccc(NC(C)=O)cc2)cc1 | u | x | u | 0.82µM | x
Cc1nc2c(=O)n(C)c(=O)nc-2n(C)n1 | 0.56µM | 0.5µM | 0.89µM | 0.56µM | u
CN1/C(=C/c2cccc[n+]2CCO)Sc2ccccc21 | n | n | n | n | n
O=C(Nc1nnc(C2CC2)o1)c1ccc(S(=O)(=O)N2CCCc3ccccc32)cc1 | n | n | n | x | u
SMILES | HCV inh | Vaccinia Venus | Marburg entry inh | Lassa entry inh | VACV mCherry inh
O=C(O)CCN1c2ccccc2Sc2ccccc21 | n | n | x | x | n
Oc1ccc(CN2CCc3ccccc3C2)c2cccnc12 | 3.98µM | x | 3.26µM | 2.59µM | x
O=C([C@@H]1CC1(c1ccccc1)c1ccccc1)N1CCOCC1 | x | x | n | x | x
c1cnc2nc3c4ccccc4c4ccccc4c3nc2c1 | 2.8µM | n | u | u | n
COc1ccc(Cc2[nH]n3c(=O)cc(C(C)C)nc3c2-c2ccccc2)cc1 | u | n | 13µM | u | u
Cc1ccccc1CNC(=O)CCCn1c(=O)c2cccn2c2ccccc21 | x | n | x | n | n
Cn1c(CCN2CCN(c3ccccn3)CC2)nc2cc(NC(=O)COc3ccc(Cl)cc3)ccc21 | 2.24µM | x | x | x | x
